# This is a sample that favours compounds with a hit; in the whole collection about 5.5% have one here.
# CtBP-E1A blk – CtBP/E1A binding inhibition | AlphaScreen GST-E1A/His-CtBP binding, 1536-well; stronger effect = lower value | activity change, % (test concentration not listed) | AID 651724 | actives 0.49% (n = 340,000); in the data active = activity change below about -65%; inconclusive = mostly about -30% to -63%; note: % is set by controls: 0 for no effect and ±100 for the full control effect
#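 Homogeneous bead-based format: GST-tagged E1A captured on glutathione donor beads, His-tagged CtBP on nickel acceptor beads; compounds precede bead addition by 2 h at 37 °C.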
# MBNL1-CUG inh – blocks human MBNL1 binding to CUG repeat RNA; Q9NR56; TR-FRET MBNL1-His/biotin-(CUG)12 binding, 665/545 ratio; Potency, µM (doses to about 57.5 µM), inactives show at the top dose activity change, negative = inhibition, usual class: inhibitors; actives 0.036% (n = 280,000); AID 2675; active = well fitted inhibition curve with a large enough effect in the signal ratio, with a control signal flat, not every such curve was filed as active; inconclusive = small, poorly fitted or top-dose-only effect, or effect the other way, or a change in a side signal; inactive = no such curve, though single readings can be large or run the other way; the % refers to the signal ratio; note: potency is the fitted concentration of half-maximal effect; % is set by controls: 0 for no effect and ±100 for the full control effect
#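 TR-FRET between His-tagged MBNL1 and biotin-(CUG)12 RNA, detected with Tb anti-His antibody (0.055 ng/ul) and streptavidin-XL665 (5 nM), 60 min at room temperature. Compounds titrated 92 nM to 58 uM; 665/545 nm ratio normalized to buffer and complex controls.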
# CBFb RUNX1 block – CBF-beta/RUNX1 interaction disruption; Q01196+Q13951; AlphaScreen CBFb-His/RUNX1-biotin binding, biochemical; Potency, µM (top dose mostly 59.8 µM), inactives show top-dose activity, negative = inhibition, usual class: inhibitors; 230,000 tested, under 10 active; AID 1477; note: % of control where 0% means no effect
#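 Proteins preincubated together for 20 min at RT before compound addition; 15 min later, nickel and streptavidin beads were added and left 90 min prior to AlphaScreen measurement.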
# Six1-Eya2 blk – blocks human Six1 binding to Eya2. Q15475+O00167. AlphaScreen GST-Six1/His-Eya2 binding, biochemical; stronger effect = lower value. activity change, % (no concentration beside the values). actives 0.56% (n = 360,000). AID 651725; in the data active = activity change below about -65%; inconclusive = mostly about -30% to -63%; note: % is set by controls: 0 for no effect and ±100 for the full control effect
# Target sequence (O00167 whole entry, looked up): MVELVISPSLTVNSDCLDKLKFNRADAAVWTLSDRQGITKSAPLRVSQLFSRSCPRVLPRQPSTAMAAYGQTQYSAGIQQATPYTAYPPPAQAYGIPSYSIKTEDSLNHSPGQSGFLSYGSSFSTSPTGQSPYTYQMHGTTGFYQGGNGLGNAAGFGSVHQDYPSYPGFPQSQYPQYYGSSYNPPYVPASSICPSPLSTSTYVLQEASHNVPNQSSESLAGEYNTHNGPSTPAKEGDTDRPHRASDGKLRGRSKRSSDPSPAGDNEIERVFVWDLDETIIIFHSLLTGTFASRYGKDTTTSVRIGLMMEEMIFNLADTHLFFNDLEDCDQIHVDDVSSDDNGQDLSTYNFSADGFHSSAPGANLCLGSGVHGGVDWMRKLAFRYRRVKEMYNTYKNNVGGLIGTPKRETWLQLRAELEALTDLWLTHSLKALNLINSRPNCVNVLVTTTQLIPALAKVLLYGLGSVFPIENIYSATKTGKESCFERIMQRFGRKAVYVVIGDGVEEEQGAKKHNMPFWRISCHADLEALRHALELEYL
# Target sequence (Q15475 whole entry, looked up): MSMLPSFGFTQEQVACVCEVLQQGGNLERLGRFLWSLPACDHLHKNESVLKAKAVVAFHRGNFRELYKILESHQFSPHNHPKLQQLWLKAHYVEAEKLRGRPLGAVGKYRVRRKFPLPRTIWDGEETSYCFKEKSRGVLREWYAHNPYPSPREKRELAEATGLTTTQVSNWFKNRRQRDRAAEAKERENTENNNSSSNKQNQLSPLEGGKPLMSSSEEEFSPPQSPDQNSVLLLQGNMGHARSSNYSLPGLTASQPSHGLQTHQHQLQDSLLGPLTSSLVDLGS
#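 Six1/Eya2 binding was read as AlphaScreen signal after compounds were pinned into GST-Six1 plus His-tagged Eya2 (5X stock 250/500 nM) in pH 8.0 Tris/NaCl/TCEP buffer, beads added, then incubated 1 h, 37 C, dark.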
# VP16 counter – counter-screen for ROR gamma inhibitors: Gal4-VP16 reporter | Potency, µM (doses to about 53.6 µM), without a hit: top-dose activity, negative = inhibition, most hits filed as inhibitors | AID 2546 | actives 3.5% (n = 310,000) | Drosophila S2 Gal4-VP16 UAS-luciferase, luminescence, 20 h;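 note: Gal4-VP16 expression switched on by copper sulfate through the metallothionein promoter; potency is the fitted concentration of half-maximal effect; % is set by controls: 0 for no effect and ±100 for the full control effect; nearly all actives have a fitted effect of over 50% in size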
# RORgamma inh – blocks mouse ROR gamma transcriptional activity. P51450. Drosophila S2 Gal4-RORgamma UAS-luciferase reporter, 20 h. Potency, µM (series often up to 53.6 µM), without a hit: at the top dose activity change, negative = inhibition, actives largely listed as inhibitors. actives 5.4% (n = 310,000); note: potency is the fitted concentration of half-maximal effect; % is set by controls: 0 for no effect and ±100 for the full control effect; nearly all actives have a fitted effect of over 60% in size
#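 Read-out: Photinus luciferase luminescence; inhibitors lower reporter signal. Insect Schneider cells with Gal4-ROR gamma fusion under metallothionein promoter, UAS reporter; 700 uM final copper sulfate induction, 20 hr, ambient temperature.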
# Active calls of the source: *; ? = inconclusive; · = not tested or not shown; [ ] = dose if it differs, or a comment. Unless noted, calls come from the whole dose curve; as a rule, active = well fitted curve in the direction sought with a large enough effect; inconclusive = small, poorly fitted or top-dose-only effect, or another doubt; inactive = no such curve, though single readings can be large; an effect the other way counts as inactive or inconclusive.
SMILES,CtBP-E1A blk,MBNL1-CUG inh,CBFb RUNX1 block,Six1-Eya2 blk,VP16 counter,RORgamma inh
CCCCNc1nc(C)c(C(C)=O)cc1C#N,-1,4%,12%,4,20%,-2%
CCN(CC(=O)Nc1ccccc1C(F)(F)F)C(=O)c1ccccc1Cc1ccccc1,-20,·,·,4,·,·
COc1ccc2[nH]cc(CCNC(=O)Cc3ccc(Cl)cc3)c2c1,-5,-9%,·,-1,-15%,23%
O=C(NC(c1ccc(F)cc1)c1ccc2ccccc2n1)C1CCN(Cc2ccc3ccccc3n2)CC1 (centres undefined),?,·,·,0,·,·
Cc1ccc(-c2nc(-c3ccncc3)no2)cc1Cl,18,-6%,·,5,-2%,-25%
Cn1c(=S)c2[nH]c(SCCN)nc2n(C)c1=O,-30,·,·,?,·,·
CCC(=O)N1CCN(c2ccccc2NC(=S)NC(=O)c2cccc([N+](=O)[O-])c2)CC1,-16,?,?,-16,?,7.9µM*
COc1ccccc1CN1CC(C(=O)N2CCOCC2)CCC1=O (centres undefined),-10,-2%,·,0,?,-1%
COc1ccc(CC(=O)Nc2cccc(-c3nnc(-c4cccc(C)c4)o3)c2)cc1OC,0,0%,-6%,-3,7.9µM*,?
CCCN(Cc1ccccc1)C(=S)Nc1ccc(F)cc1,0,·,5%,2,-23%,16µM*
CCCN(CCC)S(=O)(=O)c1ccc(C(=O)Nc2nnc(CSC)o2)cc1,-16,5%,-8%,-11,1.3µM*,0.89µM*
O=C(CNC(=O)c1ccccc1Cl)N/N=C/c1ccc([N+](=O)[O-])s1,-12,?,-1%,-2,?,18µM*
COc1ccc(NC(=S)Nc2ccccc2C(F)(F)F)cc1,10,-3%,1%,2,?,11µM*
COc1cc2c(C(=O)N3CCN(C)CC3)c(C)oc2cc1Br,-1,7%,1%,3,1%,-21%
C/C(=N\NC(=O)c1cc(C2CC2)nc2ccccc12)c1ccc(O)cc1O,-20,-2%,·,-9,18µM*,16µM*
CC(C)CCNC(=O)C(=O)NC1CCCC1,0,9%,16%,4,1%,-16%
CCOC(=O)c1c(NC(=O)/C=C/C(=O)O)sc(C)c1-c1ccc(C)c(C)c1,·,-5%,-5%,-6,6%,10µM*
CS/C(N)=N/N=C/c1c(O)ccc2ccccc12,-15,13%,0%,-2,7.1µM*,0.89µM*
Oc1ccc2ccccc2c1/C=N/Nc1nnc(-c2ncc[nH]2)c2ccccc12,-73*,2%,-23%,-67*,0.25µM*,0.25µM*
O=C(Nc1nnc(SCc2ccc(F)cc2)s1)c1ccccn1,-95*,30%,?,-90*,1.4µM*,0.79µM*
CC1CCN(S(=O)(=O)c2ccc(C(=O)Nc3nnc(-c4ccccn4)o3)cc2)CC1,-8,-10%,-3%,-12,-14%,-1%
O=C(N[C@@H](Cc1ccccc1)C(=O)N1CCN(S(=O)(=O)c2cccc(F)c2)CC1)c1ccco1,1,·,·,8,·,·
O=C(O)CCCCCNS(=O)(=O)c1cccc2c1C(=O)c1ccccc1C2=O,0,?,1%,-76*,-2%,-15%
Cc1c(C(=O)c2no[n+]([O-])c2C(=O)c2cnn(C)c2C)cnn1C,1,15%,3%,1,8.9µM*,10µM*
COCc1cc(=O)n2[nH]cc(-c3ccccc3)c2n1,0,15%,·,10,10µM*,13µM*
SMILES,CtBP-E1A blk,MBNL1-CUG inh,CBFb RUNX1 block,Six1-Eya2 blk,VP16 counter,RORgamma inh
CC(=O)Nc1ccc(NC(=O)c2ccccc2-n2cnnn2)cc1,11,·,·,0,·,·
CC(=O)N[C@H]1[C@@H](O[C@@H](C)C(=O)O)[C@H](O)[C@H](CO)O[C@@H]1O,·,·,-16%[21.7 µM],·,14%[17 µM],-1%[16.9 µM]
O=C(/C=C/c1ccccc1)NC(NC(=S)Nc1ccc(Cl)cc1)C(Cl)(Cl)Cl (centres undefined),0,6%,5%,-1,10µM*,?
O=[N+]([O-])c1cccc(-c2noc(-c3ccco3)n2)c1,·,?,2%,-2,?,?
CCn1nnc(NC(=O)c2ccc(C(C)(C)C)cc2)n1,2,-9%,1%,2,13µM*,13µM*
Cc1cccc(C)c1NC(=S)NCCc1ccc(O)c(O)c1,7,-2%,-1%,-8,?,7.9µM*
CCC(=O)N1C2=C(c3ccccc3[C@@H]1CC(=O)Nc1ccc3ccccc3c1)[C@@H]1C(=O)N(c3ccccc3)C(=O)[C@@H]1[C@H](C)C2,·,·,-1%[13.1 µM],·,·,·
O=c1[nH]cnc2nn(-c3ccccc3)nc12,-65*,16%,4%,?,-2%,-1%
CCN(CC)CCCNCC(=O)Nc1ccc(OC)c(Cl)c1,·,·,-5%,·,2%,20%
S=C(NC1CCCCC1)N1CCOCCOCCN(C(=S)NC2CCCCC2)CCOCC1,-3,-1%,8%,-2,?,11µM*
NS(=O)(=O)c1ccc(NC(=S)NCc2ccccc2)cc1,-2,-10%,7%,8,6%,13%
COc1cnc(-c2ccccn2)nc1Oc1ccc(Cl)c2ccccc12,-12,5%,-20%,-7,7.9µM*,1.3µM*
C/C(=N\NC(=S)Nc1cc(S(=O)(=O)N2CCOCC2)ccc1Cl)c1ccccc1F,-17,-5%,-17%,-11,6.3µM*,1.1µM*
O=[N+]([O-])c1cc(C=Nc2ccc3ccccc3c2)ccc1Br,-30,21%,?,?,?,20µM*
CC(=O)N1C2=CCCC3CCCCC23c2ccccc21 (centres undefined),11,·,·,-1,·,·
S=C(NCc1ccc(Cl)c(Cl)c1)Nc1ccc2c(c1)OCO2,6,?,-11%,0,?,11µM*
Cc1ccc(N2CCOCC2)c2c1C(=O)c1ccccc1C2=O,?,?,0%,-76*,-18%,-7%

# Screening results from PubChem.
